Experimental data from the supplement of paper PMC7366291.
Where a name gives a salt, the structure may show the parent alone. ± gives the standard deviation or the standard deviation of the averaged measurements.

What was measured:
Conditions in all cases: 25 µM; exposure: 24-48 hpf
[1] = test system: Danio rerio Tg(wt1b:EGFP) embryo, pronephros; test: glomerular separation, fold change vs DMSO control; higher = glomeruli further apart (abnormal)
How it was run: (§1)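 Dechorionated Tg(wt1b:EGFP) zebrafish embryos were exposed to 25 μM compound in 0.5% DMSO, HEPES-buffered E3 with 0.003% PTU, from 24 to 48 hpf at 28.5°C. Pronephroi were imaged dorsally in agarose-filled 96-well plates (470 nm, 10 z-slices). On maximum projections, 16 reference points were set manually in Fiji and a macro computed distances and angles. Values more than 2 SD from the feature mean were excluded. Each feature is a fold change relative to the mean of same-day DMSO controls.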

[2] = test system: Danio rerio Tg(wt1b:EGFP) embryo, pronephros; test: glomerular width (mean of left and right), fold change vs DMSO control; higher = wider glomerulus
How it was run: as §1

[3] = test system: Danio rerio Tg(wt1b:EGFP) embryo, pronephros; test: fraction of imaged embryos annotated as normal kidney; higher = less nephrotoxic; extreme values may be limits of the assay
How it was run: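 Dechorionated Tg(wt1b:EGFP) zebrafish embryos were exposed in 12-well plates to 25 μM compound in 0.5% DMSO, 5 mM HEPES-buffered E3 with 0.003% PTU, from 24 to 48 hpf at 28.5°C. Tricaine-anaesthetised larvae were oriented dorsally in agarose-filled 96-well plates, and pronephroi were imaged by widefield fluorescence (470 nm, 10 z-slices). Each embryo was manually annotated from maximum projections. The read-out is the fraction of embryos per treatment assigned to the normal-kidney category.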

[4] = test system: Danio rerio Tg(wt1b:EGFP) embryo, pronephros; test: pronephric angle neck segment to proximal convoluted tubule (mean of left and right), fold change vs DMSO control; higher = larger pronephric angle
How it was run: as §1

SMILES | glomerular separation [1] | glomerular width [2] | fraction of imaged embryos annotated as normal kidney [3] | pronephric angle neck segment [4]
C[N+]12CCC(CC1)C(OC(=O)C(O)(c1ccccc1)c1ccccc1)C2 (centres undefined) [Clidinium bromide] | 0.83 ± 0.32 | 0.982 ± 0.1 | 0.917 | 0.967 ± 0.022
CN(C)C(=O)Oc1ccc[n+](C)c1 [Pyridostigmine iodide] | 1.26 ± 0.35 | 0.982 ± 0.096 | 0.917 | 1.03 ± 0.013
C[C@]12COC(=O)C[C@@H]1CC[C@@H]1[C@@H]2CC[C@@]2(C)[C@H]1CC[C@]2(C)O [Oxandrolone] | 0.832 ± 0.35 | 1.1 ± 0.05 | 0.917 | 1.01 ± 0.036
CCC(=O)O[C@H]1CC[C@H]2[C@@H]3CCC4=CC(=O)CC[C@]4(C)[C@H]3CC[C@]12C [Testosterone propionate] | 1.12 ± 0.46 | 1.03 ± 0.035 | 0.75 | 0.9686 ± 0.0074
NC(=O)OCCCc1ccccc1 [Phenprobamate] | 0.999 ± 0.4 | 1.03 ± 0.022 | 0.75 | 1.01 ± 0.05
Oc1ccc2c3c1O[C@H]1[C@@H](O)CC[C@@]4(O)[C@@H](C2)N(CC2CCC2)CC[C@]314 [Nalbuphine hydrochloride] | 0.874 ± 0.27 | 1 ± 0.033 | 0.75 | 1.04 ± 0.0056
O=c1[nH]oc2c1CCNC2 [THIP Hydrochloride] | 0.923 ± 0.31 | 1.08 ± 0.012 | 0.917 | 0.961 ± 0.03
Fc1ccc(C(OCCN2CCN(CCCc3ccccc3)CC2)c2ccc(F)cc2)cc1 | 5.45 ± 2.3 | 0.737 ± 0.028 | 0 | 1.02 ± 0.097
CCC(C)C1O[C@]2(C=C[C@@H]1C)C[C@@H]1CC(C/C=C(\C)[C@@H](OC3C[C@H](OC)[C@@H](OC4C[C@H](OC)[C@@H](O)[C@H](C)O4)[C@H](C)O3)[C@@H](C)/C=C/C=C3\COC4[C@H](O)C(C)=CC(C(=O)O1)[C@]34O)O2 (some centres undefined) [Avermectin B1a] | 2.03 ± 1.1 | 0.898 ± 0.044 | 0.583 | 1.14 ± 0.069
CCN(C(C)=O)c1cccc(-c2ccnc3c(C#N)cnn23)c1 [Zaleplon] | 0.976 ± 0.47 | 0.943 ± 0.034 | 0.833 | 1.03 ± 0.027
CC(C)(C)NCC(O)c1cc(Cl)c(N)c(Cl)c1 (centres undefined) [Clenbuterol hydrochloride] | 1.04 ± 0.33 | 1.08 ± 0.032 | 0.75 | 1 ± 0.067
O=C1CC[C@@]2(O)[C@H]3Cc4ccc(O)c5c4[C@@]2(CCN3CC2CC2)[C@H]1O5 [Naltrexone hydrochloride dihydrate] | 0.749 ± 0.22 | 1.124 ± 0.0082 | 0.833 | 1.03 ± 0.058
CCC1=C[C@H]2CN3CCc4c([nH]c5ccccc45)[C@](C(=O)OC)(C2)[C@H]13 [Catharanthine] | 0.982 ± 0.32 | 1.07 ± 0.1 | 0.833 | 1 ± 0.032
CC(=O)OCC(=O)[C@H]1CC[C@H]2[C@@H]3CC[C@H]4C[C@H](O)CC[C@]4(C)[C@H]3C(=O)C[C@]12C [Alfadolone acetate] | 1.22 ± 0.64 | 0.942 ± 0.057 | 0.75 | 1 ± 0.018
CCN[C@@H](C)Cc1cccc(C(F)(F)F)c1 [Dexfenfluramine hydrochloride] | 0.736 ± 0.23 | 1.04 ± 0.037 | 0.917 | 1.01 ± 0.03
CC(=O)OCC1=C(C(=O)O)N2C(=O)[C@@H](N)[C@H]2SC1 [Cephalosporanic acid, 7-amino] | 0.819 ± 0.17 | 1.136 ± 0.0094 | 1 | 0.977 ± 0.06
